In the library only some 1.7% were active in any assay of this set; here they are far more common.
EphB4 antag = blocks human EphB4 binding to ephrin-B2 | P54760 | EphB4 LBD / TNYL-RAW-Alexa532 peptide, fluorescence polarization | inhibition, % at 7 µM | hit rate 0.15% among 97,000;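 active = inhibition above the screen-wide mean inhibition plus 3 SD, cut at about 15% in these data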;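 also: 0% = DMSO wells and 100% = excess unlabeled TNYL-RAW peptide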
PLK1 kinase inh = blocks human PLK1 kinase activity; P53350; recombinant PLK1 kinase, TR-FRET peptide phosphorylation; inhibition, % at 10 µM; hit rate 0.53% among 97,000; AID 619;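 active = inhibition of 50% or more in the single-concentration screen; inactive = inhibition below 50%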;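 also: 0% = DMSO max control and 100% = H-89 dihydrochloride min control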
LYP act = LYP (human) phosphatase activation; Q9Y2R2; recombinant LYP, DiFMUP fluorescence; 0 = plate median, 100 = signal doubled; activation, % at 2 µM; hit rate 0.11% among 96,000;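 active = activation at 2 µM above a set limit, the mean plus 5 SD, cut at about 37% in these data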
PLK1 PBD inh = inhibitors of human Plk1 polo box domain binding; P53350; Plk1 PBD phosphopeptide binding, fluorescence polarization; inhibition, %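 (tested at about 20 µM)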; hit rate 0.13% among 97,000; AID 693; in the data active = inhibition above about 34%, passing the limit was not always enough
PTPN22 inh 2 = inhibitors of human LYP (PTPN22) phosphatase; Q9Y2R2; recombinant LYP catalytic domain, DiFMUP fluorescence; inhibition, % at 2 µM; hit rate 0.21% among 96,000; AID 640;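 active = inhibition at 2 µM at or above a set limit, the screen mean plus 3 SD, cut at about 24% in these data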;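 also: 0% = DMSO with enzyme and 100% = enzyme fully blocked by orthovanadate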
FAK blocker = FAK (human) kinase inhibition | Q05397 | biochemical FAK kinase activity assay | inhibition, %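 (tested at 7 µM)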 | hit rate 0.84% among 97,000 | AID 727; in the data active = inhibition above about 19%;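 also: 0% = DMSO and 100% = reference compound high control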
The depositor's hits bear a star; x = no result shown.

SMILES | EphB4 antag | PLK1 kinase inh | LYP act | PLK1 PBD inh | PTPN22 inh 2 | FAK blocker
N#Cc1cccc(NC(=O)CSc2ccccc2)c1 | 2.0 | -1.2 | -8.7 | 0.5 | 8.0 | 1.6
CCC1Cc2c(nc3c4c(nc(N5CCOCC5)c(C#N)c24)NC(C)=N3)O1 (centres undefined) | 7.1 | -4.0 | 3.0 | -8.2 | -6.9 | -1.7
CC(C)N(Cc1nc(-c2ccccc2)no1)C(=O)c1ccc(Cl)cc1 | 0.5 | -7.9 | 23.6 | -12.3 | -24.3 | 4.6
COc1cccc(C2CC(=O)NC(SC)=C2C#N)c1 (centres undefined) | -0.1 | 68.6* | x | -1.4 | x | -0.8
Cc1oc(-c2ccc(Cl)cc2)nc1CN1CCCC(C(=O)N2CCN(C(=O)c3ccco3)CC2)C1 (centres undefined) | -1.9 | 61.6* | x | -5.3 | x | 2.3
COC1CCCCC1NS(=O)(=O)c1ccc(Cl)cc1 (centres undefined) | -5.7 | 68.3* | x | -5.3 | x | -1.6
CCOc1ccc(OCC)c(NC(=O)CCn2cccc2)c1 | -1.2 | -9.4 | 8.5 | -10.8 | -7.9 | 2.1
Cn1c(CSCc2ccc(F)cc2)nnc1SCC(=O)Nc1nccs1 | 3.5 | 51.8* | -12.5 | -0.1 | 5.7 | 1.8
Cc1cc(N2CCN(C)CC2)n2cc(-c3ccc(F)cc3)nc2n1 | -8.0 | -11.2 | 7.7 | 10.3 | -5.1 | -3.5
O=C(OCC1OC(n2cnc3c(N(C(=O)c4ccccc4)C(=O)c4ccccc4)ncnc32)C(O)C1F)c1ccccc1 (centres undefined) | 2.6 | -13.3 | -58.6 | 1.9 | 59.9* | 4.3
CC(=O)Nc1ccc(NC(=O)c2ccccc2CC[N+](=O)[O-])cc1 | 6.6 | -14.4 | -40.3 | -3.9 | 41.7* | 5.5
CSC1=NCCN1C(=O)COc1ccccc1 | 0.1 | 68.6* | x | 0.5 | x | -5.7
Cc1c(NC(=O)C(C)NCC2CCCO2)c(=O)n(-c2ccccc2)n1C (centres undefined) | -4.0 | -14.1 | 0.1 | -9.0 | 3.9 | 0.9
CC(=O)Nc1ccc(C(=O)OCC(=O)N(Cc2ccccc2)C(C)(C)C)cc1 | -5.2 | -9.7 | 4.4 | 6.7 | -4.5 | 2.3
O=C(CCC1N=C2c3ccccc3N=C(SCc3ccc(F)cc3)N2C1=O)NCc1ccco1 (centres undefined) | 16.3* | -1.7 | -9.7 | -3.6 | 15.1 | -4.7
c1ccc(C2=Nn3c(nnc3-c3cc(-c4ccccc4)n[nH]3)SC2)cc1 | 1.5 | -4.7 | -2.4 | -25.9 | 0.2 | -0.7
O=c1cc(N2CCOCC2)[nH]c(=O)n1Cc1ccc(F)cc1 | -1.6 | 68.6* | x | -17.1 | x | 0.0
Cc1[nH]nc2c1C(c1ccc(F)cc1)C(C#N)=C(N)O2 (centres undefined) | 8.0 | 56.7* | -0.9 | 7.8 | -1.1 | 5.1
CC(C)(C)Nc1cccccc1=O | 5.5 | 0.2 | 10.0 | -16.8 | -12.2 | 3.1
CC1(C)Oc2nc3ccccc3n2/C1=C\C#N | -0.6 | -10.4 | 11.8 | -4.0 | -12.2 | 0.4
O=C(Nc1ncc(Cc2ccccc2)s1)C1COc2ccccc2O1 (centres undefined) | 6.9 | -11.3 | -0.3 | -13.0 | 2.4 | 8.0
CC(=O)c1ccc(OCC(O)CN2CCN(c3ccccn3)CC2)cc1 (centres undefined) | 1.2 | 69.4* | x | 3.7 | x | -4.3
Cc1[nH]nc2c1C(c1ccsc1)C(C#N)=C(N)O2 (centres undefined) | -1.0 | 52.0* | 8.3 | -2.3 | -9.8 | 2.0
Cc1cccc(-c2nc(CS(=O)CC(=O)N3CCN(C)CC3)c(C)o2)c1 (centres undefined) | -2.5 | 56.9* | x | -3.8 | x | -8.2
CCC1Oc2ccc(C)cc2N(CC(=O)NCCN2CCCCCC2)C1=O (centres undefined) | -5.1 | -14.4 | -7.3 | 6.3 | 8.4 | 3.6
SMILES | EphB4 antag | PLK1 kinase inh | LYP act | PLK1 PBD inh | PTPN22 inh 2 | FAK blocker
CCn1nnc(NC(=O)c2cccc(-c3cc4ccccc4oc3=O)c2)n1 | 0.8 | -12.8 | -4.5 | 7.7 | 1.5 | -0.7
CCC(CC)C(=O)Nc1cccc(C(=O)c2ccccc2)c1 | -2.8 | -28.9 | 11.5 | -2.6 | -9.2 | 4.6
CCOC(=O)C1CCN(CC(O)COc2ccc(C(C)=O)cc2)CC1 (centres undefined) | 1.9 | 65.5* | x | 1.0 | x | 2.2
CCCOc1ccc(-c2nnn(CC(=O)c3ccc4c(c3)OCCO4)n2)cc1 | -2.1 | -2.7 | 3.9 | 6.6 | -5.1 | -1.4
COc1ccc2cc(CN(Cc3ccco3)C(c3nnnn3C3CCCCC3)C(C)C)c(=O)[nH]c2c1 (centres undefined) | 8.9 | -13.9 | -23.2 | -10.8 | 26.3* | -2.9
Cc1ccccc1C1CC(c2ccc(F)cc2)Nc2nc(N)nn21 (centres undefined) | -6.4 | 69.6* | 8.4 | 14.9 | -10.2 | -0.6
CCOC(=O)c1ccc(NC(=O)CC2NCCNC2=O)cc1 (centres undefined) | -6.4 | -10.8 | -30.0 | 20.9 | 31.5* | 0.3
CC(=O)c1ccc(-n2nnnc2SCC(=O)N2CCc3ccccc3C2)cc1 | 18.4* | -7.5 | -8.2 | 16.7 | 11.0 | 8.1
CCCOC(=O)C(C)n1cnc2sc(C)c(C)c2c1=O (centres undefined) | 16.0* | -8.5 | 0.6 | 2.3 | -1.0 | -3.3
O=c1ccc(NS(=O)(=O)c2ccccc2)cn1Cc1ccc(Cl)c(Cl)c1 | -2.1 | -9.1 | 5.3 | -7.9 | -2.3 | 5.3
CC(=O)c1ccc(N2CCN(C(=O)c3ccc(Br)cc3)CC2)c(F)c1 | 20.6* | -3.3 | -12.0 | 13.1 | 11.1 | 2.5
CC(=O)Nc1nonc1NC(=O)c1ccc(C(C)(C)C)cc1 | 1.5 | -12.3 | -58.6 | 16.6 | 58.5* | -1.3
COc1ccc(N(CC(=O)NCc2cccnc2)S(=O)(=O)c2c(C)nn(C)c2C)cc1 | 0.3 | -21.7 | 7.1 | 0.0 | -9.6 | -3.6
NCCCC(=O)N1c2ccccc2Sc2ccccc21 | -2.8 | 65.6* | x | 6.3 | x | 0.3
COc1ccc(C2C=C(c3ccc(C)c(C)c3)Nc3ncnn32)c(OC)c1OC (centres undefined) | 3.9 | 67.4* | x | -4.0 | x | 0.7
CCOC(=O)n1c(=O)n(Cc2ccc(Cl)c(Cl)c2)c2ccccc21 | 1.2 | -6.9 | -3.3 | 6.9 | 6.3 | 14.1
COc1ccc(C2SCCN2S(=O)(=O)c2ccc(F)cc2)cc1OC (centres undefined) | 4.2 | 0.2 | -0.4 | -4.2 | -2.1 | -4.9
CCC(C)NC(=O)c1ccc(NC(=O)C2CCCO2)cc1 (centres undefined) | 1.1 | -8.4 | 12.0 | -7.0 | -14.9 | -0.9
O=C(c1ccccc1)c1ccc(OCC(O)CN2CCN(Cc3ccccc3)CC2)cc1 (centres undefined) | 5.5 | -7.5 | 2.1 | 4.0 | 1.2 | -0.4
CCc1ccc(-c2nc(CN3CCCC(C(=O)O)C3)c(C)o2)cc1 (centres undefined) | -4.0 | 27.5 | -2.7 | 19.5 | 2.8 | -6.6
CCOC(=O)c1c(NC(=O)CSc2nnc3c(n2)[nH]c2ccc(F)cc23)sc(C(C)=O)c1C | 0.8 | -5.0 | -3.6 | -26.1 | 6.4 | 0.8
O=C(NNc1ccc([N+](=O)[O-])cc1)C12CC3CC(CC(C3)C1)C2 | 5.5 | -4.2 | -9.4 | 5.0 | 13.7 | -4.1
